Screening data as filed in PubChem.
Only some compounds are listed: those with a hit (about 28% of all), similar ones and a draw of the others.
CYP2C19 inh – human CYP2C19 inhibition; P33261; CYP2C19 Supersomes, luciferin-H EGE luminescence, 30 min; inhibition, % at 5 µM; 21% of 96,000 active;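 active means CYP2C19 inhibition above a set limit at 5 µM in the primary screen, cut at about 50% in these data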;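 further: plate controls were negative control wells for no effect and 2.5 mM tranylcypromine positive control for full effect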
Target sequence (P33261 whole entry, looked up): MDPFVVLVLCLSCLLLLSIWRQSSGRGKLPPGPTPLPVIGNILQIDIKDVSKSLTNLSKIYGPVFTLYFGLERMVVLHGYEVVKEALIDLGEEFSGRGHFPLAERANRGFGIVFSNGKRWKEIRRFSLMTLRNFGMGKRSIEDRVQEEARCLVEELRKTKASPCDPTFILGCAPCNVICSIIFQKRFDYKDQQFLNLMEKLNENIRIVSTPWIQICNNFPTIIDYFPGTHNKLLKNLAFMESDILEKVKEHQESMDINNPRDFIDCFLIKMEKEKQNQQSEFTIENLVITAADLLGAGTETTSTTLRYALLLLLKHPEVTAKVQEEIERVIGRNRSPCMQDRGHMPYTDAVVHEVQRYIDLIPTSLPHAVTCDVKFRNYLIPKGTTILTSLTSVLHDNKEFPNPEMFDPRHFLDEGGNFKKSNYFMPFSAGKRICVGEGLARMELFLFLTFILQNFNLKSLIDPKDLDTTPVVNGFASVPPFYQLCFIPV
D1 mod – D1 dopamine receptor (human) allosteric modulation | P21728 | HEK293 D1, CRE-luciferase, dopamine EC30 potentiation; actives deviate in either direction | B-score at 10 µM | 5.9% of 58,000 active | AID 641;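 active means luminescence count or its row- and column-corrected plate score outside the 99.7% band of the plate's sample wells, on either side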
CYP2C9 inh – blocks human cytochrome P450 2C9. 20% of 96,000 active. inhibition, % at 5 µM. CYP2C9 Supersomes, luciferin-H conversion, luminescence;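 active means blocking of liver enzyme CYP2C9 beyond about 50% at 5 µM, limit read from the data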
CYP2C9 act – increases human cytochrome P450 2C9 activity; recombinant CYP2C9, luciferin-H conversion, luminescence; hits give high values; factor 1 = untreated enzyme, 0 = blocked; 1.4% of 96,000 active; P11712; activation factor at 5 µM;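 active means activation factor of 2 or more for CYP2C9 at a 5 µM dose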;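 further: 0 = sulfaphenazole-blocked wells and 1 = vehicle-only wells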
CYP2C19 act – activators of human cytochrome P450 2C19; P33261; recombinant CYP2C19, luciferin-H EGE luminescence; hits give high values; 0 = fully inhibited enzyme, 1 = untreated enzyme; activation factor at 5 µM; 96,000 tested, under 10 active; AID 1025;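 active means activation factor of at least 2 at 5 µM in the primary screen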;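 further: 0 = wells with 2.5 mM tranylcypromine and 1 = vehicle-only wells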
hDAT+cocaine – human DAT dopamine uptake with cocaine, either direction. Q01959. LLC-PK1 hDAT cells, [14C]-dopamine uptake with cocaine IC80; actives deviate in either direction. B-score at 10 µM. 1.3% of 110,000 active;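 active means Z score or B-score, a plate-position-corrected score, falls beyond the plate's 99.7% confidence bounds, in either direction; inactive means both scores lie inside the 99.7% bounds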;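 further: scored against the spread of the other compound wells on the same plate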
Numbers without * were called inactive; . = no result given.

SMILES	CYP2C19 inh	D1 mod	CYP2C9 inh	CYP2C9 act	CYP2C19 act	hDAT+cocaine
C=CCSc1nnc(-c2c[nH]c3ccccc23)n1CC	79.2*	-1.18	-10.5	1.1	0.2	-0.00934
O=C(Nc1ccccc1)Nc1ccc(S(=O)(=O)N2CCCCC2)cc1	-4.6	-0.882	22.2	0.8	1	0.91
O=C(CSc1n[nH]c(-c2ccccc2Br)n1)NC(=O)NCc1ccco1	35.9	-0.0444	58.9*	0.4	0.6	-2.13
CCOC(=O)c1sc2cccc(Cl)c2c1N	.	.	.	.	.	0.556
CCO[C@@H]1OC(C(N)=O)=C[C@H](C2CC2)[C@H]1CCCO	.	.	.	.	.	-1.21
COc1ccc(-c2nnc(-c3cc4c(ccc5ccccc54)oc3=O)o2)cc1	67.9*	.	55.9*	0.4	0.3	0.244
Cc1ccc(Cl)cc1N1CCN(Cc2nnnn2Cc2ccco2)CC1	76.8*	-0.0163	93.1*	0.1	0.2	0.265
CCc1nnc(NC(=O)C2CC(=O)N(c3ccc(C)cc3)C2)s1 (stereo not drawn)	-7.0	-0.155	11.6	0.9	1.1	-0.0398
COC(=O)c1sc(S(=O)(=O)NCc2cccs2)c(C(=O)OC)c1C	88.6*	0.848	82.2*	0.2	0.1	1.54
O=C(NCc1ccccc1)C1=C[C@H](c2coc3ccccc3c2=O)C[C@H](OCCCCO)O1	.	.	.	.	.	1.25
COc1ccc(C)cc1NC(=O)c1ccoc1C	1.9	-0.191	-21.7	1.2	1	0.0765
OC(CSc1c(Cl)cccc1Cl)CN1CCN(c2ccc(F)cc2)CC1 (stereo not drawn)	36.1	.	-15.9	1.2	0.6	0.892
CCCCCCCCNC(=O)C(CCC(=O)OCc1ccccc1)NC(C)=O (stereo not drawn)	74.6*	.	6.8	0.9	0.3	0.0954
COc1ccc(NC(C)=O)cc1NC(C)C(=O)Nc1ccc(F)cc1 (stereo not drawn)	48.8	.	54.6*	0.5	0.5	0.943
Cc1csc(OCc2ccc(C#N)cc2)n1	93.1*	0.123	23.9	0.8	0.1	-0.262
O=C(Nc1ccc(C(=O)Oc2ccccc2)c(O)c1)c1ccco1	41.3	-0.961	42.2	0.6	0.6	0.179
O=C(Cn1cnc2ccc(Br)cc2c1=O)c1cccs1	77.9*	.	52.2*	0.5	0.2	0.41
O=C(NCCc1ccccc1)C1CCN(S(=O)(=O)c2ccc(-c3nn[nH]n3)cc2)CC1	4.6	-0.107	83.1*	0.2	1	0.205
CCOC(=O)C1=C(N)Oc2cc(C)n(C)c(=O)c2C1c1ccncc1 (stereo not drawn)	71.9*	-0.342	72.6*	0.3	0.3	-0.416
CCCCCCn1c(NCC)nc2c1c(=O)n(C)c(=O)n2C	16.0	-0.819	-175.3	2.8*	0.8	-1.02
Cc1sc(=NC(=O)c2ccco2)n(C)c1-c1ccccc1	40.5	.	65.2*	0.3	0.6	0.337
C#CCn1c(=NC(=O)c2ccc(Br)s2)sc2cccc(OC)c21	1.0	.	-72.3	1.7	1	0.771
CC(=O)Nc1cccc2c1OCCO2	0.2	-0.222	-0.3	1	1	-0.587
CC1CCCC(C)N1C(=O)c1cccc2c1-c1ccccc1/C2=N/O (stereo not drawn)	.	.	.	.	.	3.95*
O=C1C(Cl)=C(NCCCN2CCOCC2)C(=O)N1CCc1ccccc1	34.3	1.07	77.7*	0.2	0.7	.
SMILES	CYP2C19 inh	D1 mod	CYP2C9 inh	CYP2C9 act	CYP2C19 act	hDAT+cocaine
CC(C)(C)C(=O)CC1(O)C(=O)N(Cc2ccccc2)c2ccccc21 (stereo not drawn)	71.7*	.	54.5*	0.5	0.3	0.281
CCOC(=O)c1ccc(Oc2nc(NC)nc(Nc3ccccc3)n2)cc1	24.3	.	49.8	0.5	0.8	-1.1
CCOC(=O)c1c(C)nc2sc(C(=O)Nc3ccc(C(C)=O)cc3)c(N)c2c1-c1ccc(OC)cc1	59.9*	.	62.2*	0.4	0.4	3.6*
c1ccc(NCCCNc2ccccc2)cc1	98.2*	-0.291	86.0*	0.1	0	-0.459
COc1ccc(CCN2C(=O)C3C4C=CC(C4)C3C2=O)cc1OC (stereo not drawn)	57.4*	-0.18	-6.4	1.1	0.4	0.00295
CCN(CC)S(=O)(=O)c1ccc2[nH]cc(C(=O)NCCCN3CCCCC3C)c(=O)c2c1 (stereo not drawn)	-3.4	.	9.9	0.9	1	0.671
CCOC(=O)CSc1cc(CSc2ccccc2)nc(-c2ccccc2)n1	57.1*	.	29.7	0.7	0.4	-0.122
CCCOc1ccc(C2C(C#N)=C(N)Oc3nc[nH]c(=O)c32)cc1OC (stereo not drawn)	2.2	0.0408	11.3	0.9	1	-0.426
